{
  "source": "PubChem BioAssay AID485317",
  "about": "(Broad Institute, 2010)",
  "note": "The whole screen tested about 290,000 compounds, of which about 11,000 (3.8%) were called active. Many of the other results were omitted from the sample, so actives are more common in it than they were. Values without a mark were called inactive.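 How the source made its calls: active means mean replicate inhibition above about 79%, with every replicate also reaching it (limit read from the data); inconclusive means only one of the two criteria met; inactive means mean below limit and not every replicate reaching it.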",
  "data": [
    {"target": "FAD-linked sulfhydryl oxidase ALR (Homo sapiens) (UniProt P55789)", "sequence (P55789 whole entry, looked up)": "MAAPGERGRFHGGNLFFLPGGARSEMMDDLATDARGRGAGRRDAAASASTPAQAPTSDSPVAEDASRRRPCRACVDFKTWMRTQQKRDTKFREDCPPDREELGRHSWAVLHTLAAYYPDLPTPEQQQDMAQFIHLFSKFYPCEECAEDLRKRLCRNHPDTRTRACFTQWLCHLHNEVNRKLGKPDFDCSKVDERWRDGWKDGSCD", "test": "ALR-catalysed DTT oxidation blockers – biochemical, H2O2 detection, HRP-luminol luminescence, single point, primary screen (AID 485317)", "details": "purified ALR, active compounds read high, concentration not given here", "values": [
      {"smiles": "COc1ccc(-c2n[nH]c(C)c2-c2ccc(OC)c(OC)c2)c(O)c1", "inhibition": "25.6%"},
      {"smiles": "CC(Oc1cccc(Cl)c1)C(=O)Nc1ccc(S(=O)(=O)Nc2ncccn2)cc1", "note": "(centres undefined)", "inhibition": "7.5%"},
      {"smiles": "CC(C)(C)C1C/C(=C/c2ccco2)C(=O)/C(=C/c2ccco2)C1", "note": "(centres undefined)", "inhibition": "96.3% (active)"},
      {"smiles": "CN(Cc1ccccc1)C(=O)CCc1ccccc1", "inhibition": "26.4%"},
      {"smiles": "O=C(Nc1ccc2c(c1)OCO2)C1CC1(Cl)Cl", "note": "(centres undefined)", "inhibition": "-6.35%"},
      {"smiles": "NS(=O)(=O)c1ccc(N=Nc2c(O)[nH]c3ccc(Br)cc23)cc1", "inhibition": "-3.47%"},
      {"smiles": "O=C(CC(n1cncn1)C(Cl)(Cl)Cl)c1ccc([N+](=O)[O-])cc1", "note": "(centres undefined)", "inhibition": "9.46%"},
      {"smiles": "O=C(CSc1nnc(-c2cccnc2)n1Cc1ccco1)c1ccc(Cl)c(Cl)c1", "inhibition": "98.2% (active)"},
      {"smiles": "Cc1ccc(Nc2nnc(SCc3ccccc3)s2)cc1", "inhibition": "-12.9%"},
      {"smiles": "COc1ccc(C(=O)NCC(c2ccco2)N2CCc3ccccc32)cc1OC", "note": "(centres undefined)", "inhibition": "72.4%"},
      {"smiles": "COc1ccc(C(=O)NC(=S)NNC(=O)c2c(-c3ccccc3)noc2C)cc1", "inhibition": "99.2% (active)"},
      {"smiles": "COc1cc(/C=N/NC(=O)c2ccoc2C)ccc1OCCN1CCCCC1", "inhibition": "-5.33%"},
      {"smiles": "Cc1ccc(OCc2nc3ccccc3n2C)cc1", "inhibition": "-6.95%"},
      {"smiles": "COc1cc(/C=N/Nc2nc3ccccc3s2)ccc1O", "inhibition": "46.3%"},
      {"smiles": "COc1cccc(-c2ccc(SCC(=O)N3CCN(c4ccccc4)CC3)nn2)c1", "inhibition": "88.3% (active)"},
      {"smiles": "O=C(Cn1nnc(-c2ccccc2)n1)NC(=O)NC1CCCC1", "inhibition": "-9.99%"},
      {"smiles": "CC(Sc1nn(-c2ccc(Cl)cc2)c(=S)s1)C(=O)NCC1CCCO1", "note": "(centres undefined)", "inhibition": "-12.1%"},
      {"smiles": "CC(C)CC1NC(=O)c2cc(Cl)ccc2-n2c1nc1ccccc1c2=O", "note": "(centres undefined)", "inhibition": "-5.03%"},
      {"smiles": "COc1ccc(N=Nc2ccc(O)c(P(=O)(c3ccccc3)c3ccccc3)c2)cc1", "inhibition": "-4.29%"},
      {"smiles": "COc1ccccc1C(=O)NCC(=O)OCC(=O)NNC(=O)c1ccc(Br)cc1", "inhibition": "0.892%"},
      {"smiles": "COc1ccc(NC(=O)CN(C)C(=O)c2ccc(NC3CC3)c([N+](=O)[O-])c2)cc1", "inhibition": "9.73%"},
      {"smiles": "CC(C)c1ccc(Nc2nnc(SCC(=O)c3nnc(-c4ccccc4)o3)s2)cc1", "inhibition": "98.1% (active)"},
      {"smiles": "CCCC[C@@H]1CN=C(N)N1CCc1cccc(F)c1", "inhibition": "-12.6%"},
      {"smiles": "O=C(NNC(=O)c1ccc(-n2cncn2)c([N+](=O)[O-])c1)c1ccccc1", "inhibition": "-16.9%"},
      {"smiles": "CN1CCN(C2Cc3ccc(Cl)cc3Sc3ccc(F)cc32)CC1", "note": "(centres undefined)", "inhibition": "4.93%"},
      {"smiles": "N#CCN(C(=O)COC(=O)C1CC2CCCC(C1)C2=O)c1ccccc1", "note": "(centres undefined)", "inhibition": "-1.07%"},
      {"smiles": "Cc1ccccc1N1CC(C(=O)Nc2ccc(S(=O)(=O)N3CCCC3)cc2)CC1=O", "note": "(centres undefined)", "inhibition": "-9.58%"},
      {"smiles": "Cc1cc(Nc2ccccc2)n(CCC#N)n1", "inhibition": "98.6% (active)"},
      {"smiles": "CCN(C(=O)CSc1ncnc2c1cnn2-c1ccccc1)C1CCS(=O)(=O)C1", "note": "(centres undefined)", "inhibition": "8.44%"},
      {"smiles": "COC(C/C=C/C(=O)[C@@H](C)OCc1ccccc1)OC", "inhibition": "55.7%"},
      {"smiles": "CCCc1nc2ccccc2c(=O)n1NC(=O)c1c(O)c2ccccc2[nH]c1=O", "inhibition": "-6.61%"},
      {"smiles": "CCCCCCSc1ccc([C@@H]2[C@H]3C(=O)N(CC)C(=O)[C@H]3[C@]3(C(=O)OC)CCCCN23)cc1", "inhibition": "3.32%"},
      {"smiles": "COc1ccc(Cl)cc1NC(=O)COC(=O)c1ccc(Br)o1", "inhibition": "3.97%"},
      {"smiles": "Cc1cc(C(=O)CSc2nc(N)cc(=O)[nH]2)c(C)n1CCc1ccc(Cl)cc1", "inhibition": "3.32%"},
      {"smiles": "Cc1c(C(=O)Nc2ccccn2)oc2ccc(Br)cc12", "inhibition": "1.89%"},
      {"smiles": "COc1c(O)cc2oc(-c3ccc(O)c(O)c3)cc(=O)c2c1O", "inhibition": "99% (active)"},
      {"smiles": "CC(=O)c1c(C)[nH]c(C(=O)N2CCN(S(=O)(=O)c3ccc(F)c(F)c3)CC2)c1C", "inhibition": "-0.525%"},
      {"smiles": "CCc1ccc(NC(=O)CSc2nc3ccccc3c(=O)n2CCN2CCOCC2)cc1", "inhibition": "98.6% (active)"},
      {"smiles": "O=C(CSc1nc(O)c(Cc2ccccc2)c(=O)[nH]1)Nc1nc2c(s1)CCCC2", "inhibition": "99.1% (active)"},
      {"smiles": "O=C(C1CCCN(S(=O)(=O)c2ccccc2)C1)N1CCN(c2ccc(F)cc2)CC1", "note": "(centres undefined)", "inhibition": "19.8%"},
      {"smiles": "Cc1ccc(S(=O)(=O)N(C)c2ccc(OCC(=O)OCc3ccc(C#N)cc3)cc2)cc1", "inhibition": "2.46%"},
      {"smiles": "O=C(CNC(=O)c1cccnc1)N/N=C/c1cc(Br)c(O)c(Br)c1", "inhibition": "43.1%"},
      {"smiles": "COc1ccc(NC(=O)COC(=O)c2n[nH]c3ccccc23)c(OC)c1", "inhibition": "-2.04%"},
      {"smiles": "COc1ccc(Cl)cc1NC(=O)CN(C)C(=O)c1ccc2n[nH]nc2c1", "inhibition": "2.11%"},
      {"smiles": "CCOc1ccc(C(C)=O)cc1COC(=O)CNC(=O)c1cccs1", "inhibition": "-1.95%"},
      {"smiles": "O=C(CNC(=O)c1cccnc1)N/N=C/c1cccnc1", "inhibition": "-3.02%"},
      {"smiles": "Cc1cccc(NC(=O)CSC(N)=O)c1C", "inhibition": "98.7% (active)"},
      {"smiles": "Cc1ccc(C(=O)CNc2ccc(F)cc2)cc1", "inhibition": "-18.2%"},
      {"smiles": "CSc1ccc(/C=C2\\NC(=O)NC2=O)cc1", "inhibition": "4.58%"},
      {"smiles": "COc1ccc(C(=O)/C=C/c2ccc(-c3ccccc3)cc2)cc1CSCC(=O)O", "inhibition": "99.2% (active)"},
      {"smiles": "COc1ccc(Br)cc1/C=N/Nc1ccc(Cl)c(C(=O)O)c1", "inhibition": "96.9% (active)"},
      {"smiles": "CN(C)S(=O)(=O)c1cccc(NC(=O)COc2ccc3ccccc3c2)c1", "inhibition": "-11.4%"},
      {"smiles": "CC1(C)CC(=O)C=C(c2ccc3ncccc3c2)C1", "inhibition": "-1.35%"},
      {"smiles": "O=C(c1cc(-c2ccc(F)cc2)on1)N1CCN(c2ccc(F)cc2)CC1", "inhibition": "1.89%"},
      {"smiles": "CC(C)C1N=C2c3ccccc3N=C(SCC(=O)c3ccc(O)c(O)c3)N2C1=O", "note": "(centres undefined)", "inhibition": "99.7% (active)"},
      {"smiles": "Cc1ccc(S(=O)(=O)Nc2ccc(F)c(S(=O)(=O)N3CCOCC3)c2)cc1", "inhibition": "-9.01%"},
      {"smiles": "COc1cccc(CNC(=O)COC(=O)CN2C(=O)NC3(CCCCC3C)C2=O)c1", "note": "(centres undefined)", "inhibition": "2.16%"},
      {"smiles": "CCCc1cc(=O)[nH]c(SCC(=O)Nc2ccc(C(=O)Nc3ccccc3OC)cc2)n1", "inhibition": "-0.142%"},
      {"smiles": "CSC(=S)N/N=C/c1c[nH]c2ccccc12", "inhibition": "64.4%"},
      {"smiles": "Nc1c(C(=O)Nc2ccc3c(c2)OCCO3)nnn1Cc1ccccc1", "inhibition": "-23.5%"},
      {"smiles": "COCCCn1c(CCC(=O)O)ccc1-c1ccc(F)cc1", "inhibition": "22.3%"},
      {"smiles": "COc1ccc(NC(=O)C2CCCN(S(=O)(=O)c3cccc4cccnc34)C2)cc1OC", "note": "(centres undefined)", "inhibition": "-28.5%"},
      {"smiles": "CC(C)(C)OC(=O)C[C@@H]1C/C=C\\C[C@@H](CC(=O)NCCO)C(=O)N[C@H](Cc2c[nH]c3ccccc23)COC1=O", "inhibition": "-9.99%"},
      {"smiles": "COc1ccc(/C=C/C(=O)Nc2cccnc2)cc1OC", "inhibition": "-0.926%"},
      {"smiles": "CN=c1scc(-c2cc(OC)ccc2OC)n1/N=C/c1c(C)[nH]c2ccccc12", "inhibition": "15.7%"},
      {"smiles": "CN(C)c1ccc(CNC(=O)CN2C(=O)COc3ccc(S(=O)(=O)N4CCCC4)cc32)cc1", "inhibition": "98.6% (active)"},
      {"smiles": "COc1ccc(-c2cnc(SCCNC(=O)c3ccc4c(c3)OCO4)[nH]2)cc1", "inhibition": "14.2%"},
      {"smiles": "Cc1cccc(N2CCN(C(=O)C3CCN(S(=O)(=O)c4cnc[nH]4)CC3)CC2)c1C", "inhibition": "0.188%"},
      {"smiles": "O=C(N/N=C/c1ccccn1)c1cccnc1", "inhibition": "-5.07%"},
      {"smiles": "Cc1ccc(Br)c(NS(=O)(=O)c2cccc(C(=O)N3CCNC(=O)C3)c2)c1", "inhibition": "-0.146%"},
      {"smiles": "Cc1ccc2c(c1)NC(=O)[C@@]1(C)[C@@H](c3ccccc3)[C@H]3COc4ccc(Cl)cc4[C@@H]3N1C2=O", "inhibition": "0.863%"},
      {"smiles": "COc1cc2c(-c3ccc4c(c3)OCO4)c(-c3ccsc3)oc(=O)c2cc1OC", "inhibition": "0.568%"},
      {"smiles": "C=CC[C@@H](CC(=O)N[C@H](CO)Cc1ccccc1)C(=O)N[C@H](C)COC(=O)[C@@H](CC=C)Cc1ccc(F)cc1", "inhibition": "2.31%"},
      {"smiles": "COc1ccc(NC(=O)CSc2nnc(Cc3ccccc3)c(=O)n2N)cc1", "inhibition": "98.6% (active)"},
      {"smiles": "O=C(CSc1nc2ccccc2c(=O)n1-c1ccccc1F)N1CCOCC1", "inhibition": "-2.73%"},
      {"smiles": "CNS(=O)(=O)c1cnccc1N1CCN(c2cccc(C)c2)CC1", "inhibition": "98.6% (active)"},
      {"smiles": "CN1CCN(S(=O)(=O)c2ccc(Nc3ccc(F)cc3)nc2)CC1", "inhibition": "-2.65%"},
      {"smiles": "Cc1nn(Cc2ccccc2)c(C)c1C(=O)N1CCN(CC(=O)Nc2ccccc2Cl)CC1", "inhibition": "-4.78%"},
      {"smiles": "CC1CCCCN1C(=S)NCc1ccccc1", "note": "(centres undefined)", "inhibition": "-1.5%"},
      {"smiles": "CC(C)Cn1c(SCC(=O)Nc2ccc(Cl)cc2F)nc(O)cc1=O", "inhibition": "98.5% (active)"},
      {"smiles": "CC1(C)O[C@@H]2CC3C4C[C@H](F)C5=CC(=O)C=CC5(C)C4C(O)CC3(C)[C@]2(C(=O)CO)O1", "note": "(some centres undefined)", "inhibition": "-6.73%"},
      {"smiles": "CN(C)C(=O)N=NC(=O)N(C)C", "inhibition": "-21.7%"},
      {"smiles": "Cc1ccc(C2SCC(=O)N2c2ccccc2)cc1", "note": "(centres undefined)", "inhibition": "98.3% (active)"},
      {"smiles": "O=C(CN1CCN(c2ccc(O)cc2)CC1)Nc1cc(S(=O)(=O)N2CCOCC2)ccc1Cl", "inhibition": "94.9% (active)"},
      {"smiles": "Cc1nc(SCC(=O)NC2CCCCC2C)c(C#N)c(C)c1C", "note": "(centres undefined)", "inhibition": "-0.312%"},
      {"smiles": "CC1(C)C/C(=N/Nc2ccc([N+](=O)[O-])cc2[N+](=O)[O-])C(C)(C)O1", "inhibition": "-14.3%"},
      {"smiles": "CCOc1ccc(NC(=O)CN(C)C(=O)COc2cccc(CC)c2)cc1OCC", "inhibition": "-14.9%"},
      {"smiles": "Cc1ccc(N=Nc2c(C)[nH]n(-c3ccccc3)c2=O)cc1", "inhibition": "-12.7%"},
      {"smiles": "COc1ccc(Nc2ncnc3sc(C)cc23)cc1", "inhibition": "7.07%"},
      {"smiles": "CCOc1ccc(NC(=O)CN(C)C(=O)c2c(C)noc2C)cc1OCC", "inhibition": "-5.01%"},
      {"smiles": "CCOC(=O)c1c(NC(=S)Nc2ccccc2C)sc2c1CCC2", "inhibition": "-0.578%"},
      {"smiles": "Cc1cccc(C(=O)Nc2ccc3c(c2)C(=O)N(CC(C)C)C3=O)c1", "inhibition": "-20.8%"},
      {"smiles": "C=CCOc1cccc(C2C(C(=O)c3ccc(C)o3)=C(O)C(=O)N2c2nnc(C)s2)c1", "note": "(centres undefined)", "inhibition": "92.9% (active)"},
      {"smiles": "CCc1ccc(NC(=O)CN2C(=O)CSC2=O)cc1", "inhibition": "96% (active)"}
    ]}
  ]
}
